Measured values taken from the supplement of paper PMC6555819.

Key:
Test in all cases: PBM binding z-score (relative to random genomic background probes); higher = stronger binding; sequences stand for … in GC…GCGATTGACAGCGTAGAATGAAGG
[1] = system: RARb homodimer (NR concentration 270 nM)
How it was run: (§1)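 Probes were double-stranded and carried 34-nt variable regions with direct-repeat seeds, single-nucleotide variants, half-site ablations and random human genomic background sequences, printed on custom Agilent 4×180K protein-binding microarrays. Arrays were incubated 1 h with ligand-free nuclear receptor dimers in PBS pH 7.4, 2% milk, 0.02% Triton X-100, 1 mM DTT, 0.2 mg/mL BSA and 0.4 mg/ml salmon testes DNA. Antibodies against each partner (one per run) detected binding, and scanned fluorescence was regression-normalized. Binding z-scores use the random background probes as reference.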

[2] = system: RARg:RXRa (NR concentration 270 nM, RXRa partner concentration 90 nM)
How it was run: as §1

[3] = system: RARg homodimer (NR concentration 270 nM)
How it was run: as §1

[4] = system: RXRa DBDmut IVT, anti-RXR (DBD mutation: RXRa K156A/R161A, NR concentration 90 nM)
How it was run: as §1

[5] = system: RXRa homodimer (NR concentration 180 nM)
How it was run: as §1

[6] = system: THRa:RXRa (NR concentration 90 nM, RXRa partner concentration 90 nM)
How it was run: as §1

[7] = system: THRa homodimer (NR concentration 90 nM)
How it was run: as §1

[8] = system: VDR homodimer (NR concentration 270 nM)
How it was run: as §1

Sequence | PBM binding z-score [1] | PBM binding z-score [2] | PBM binding z-score [3] | PBM binding z-score [4] | PBM binding z-score [5] | PBM binding z-score [6] | PBM binding z-score [7] | PBM binding z-score [8]
ACGAGCAGGCCAAGTTTGGGTCACTCAAACAAAG | 2.28 | 2.29 | 1.45 | -0.315 | 0.708 | 2.59 | 1.04 | 0.234
GCAACTGGGGCATCAGCAGGTTACCATAACTTAA | 0.793 | 0.74 | 0.473 | 0.26 | 0.318 | 1.04 | 0.19 | -0.0433
TCTGCTAGGTCAACGATGGCCAGCTAATCTGCTA | 2.85 | 3.75 | 4.72 | 0.868 | 2.35 | 2.6 | 0.486 | -0.708
TCAAGTTGGTCAAAGGTCACACACTCGAAATGCG | 5.19 | 7.2 | 6.47 | 2.15 | 8.37 | 4.16 | 1.86 | 2.4
TCTCGGAGGACACAAAAGGTCAGAGCTCGACATC | 4.4 | 4.67 | 4.91 | 1.15 | 3.9 | 3.41 | 1.1 | 1.02
CGTCCAAGGTCAATGCTAAGTCAGTGAAAGCATT | 3.83 | 5.54 | 6.06 | 3.39 | 4.48 | 3.72 | 1.98 | 2.06
ATCTCTAGGTTACCAAGTTCAGTGAATGCCGAAC | 2.58 | 1.88 | 1.79 | 1.48 | 1.26 | 1.97 | 1.14 | 3.3
